Rows were chosen to be rich in hits. Some 1.8% of all compounds tested hit in one or more screens of this group.
SSB-PriA inh: inhibitors of Klebsiella pneumoniae PriA binding to SSB C-terminal tail, primary screen, biochemical, AlphaScreen; PriA–SSB C-terminal tail interaction (Klebsiella pneumoniae); AlphaScreen SSBct-PriA binding, biotinylated peptide; inhibition, % at 33 µM; hit rate 0.6% among 430,000; in the data active = inhibition mostly above about 37%, no sharp cut-off; inactive = mostly below about 20%;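 also: plate controls were negative control peptide for no effect and reference peptide for full effect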
PrPC surface inh: inhibitors of human cell surface prion protein PrPC, primary screen, cell-based, TR-FRET; Major prion protein (Homo sapiens), P04156; TR-FRET read-out; inhibition, % at 13.8 µM; hit rate 0.43% among 370,000; AID 720596, 2013; in the data active = inhibition above about 24%; also: 0% = median of the test wells and 100% = reference compound wells
PfHsp40 yeast: rescue of yeast from PfHsp40 toxicity, primary screen, S. cerevisiae, ATP luminescence; S. cerevisiae expressing PfHsp40, growth rescue; growth rescue, % at 12.5 µM; hit rate 0.68% among 340,000; in the data active = growth rescue above about 28%, passing the limit was not always enough; inconclusive = no clear call, values can overlap the other calls;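 also: yeast W303a lacking pdr1 and pdr3 grown in galactose medium; growth measured after three days at 30 °C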
MazEF act: activators of E. coli MazEF toxin-antitoxin RNase, primary screen, biochemical, fluorescence, uHTS; activation, % at 20 µM; FAM/BHQ RNA-DNA oligo cleavage fluorescence, 5 h; AID 504720, 2011; Endoribonuclease toxin MazF (Escherichia coli (strain K12)), P0AE70; hit rate 0.32% among 350,000; in the data active = activation above about 50%
Target sequence (P0AE70 whole entry, looked up): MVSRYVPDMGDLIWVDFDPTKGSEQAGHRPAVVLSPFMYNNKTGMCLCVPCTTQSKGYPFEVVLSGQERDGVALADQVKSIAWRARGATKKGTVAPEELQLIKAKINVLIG
PrP 5UTR inh: inhibition of PrP 5' UTR reporter expression | cell-based PrP 5' UTR mRNA reporter, plate reader | hit rate 0.35% among 340,000 | inhibition, % (no concentration beside the values); in the data active = inhibition above about 52%; also: 0 = median of the neutral control wells
PrP 5UTR single: prion 5' UTR mRNA inhibition, cherry-pick retest; hit rate 48% among 1,100; cell-based prion protein 5' UTR reporter, plate reader; shares compounds with PrP 5UTR inh; AID 504592, 2011; inhibition, % at 2.5 µM; in the data active = inhibition above about 54%; inconclusive = no clear call, values can overlap the other calls
Starred values were filed as active, the others as inactive; ? = inconclusive; · = no result shown.

SMILES | SSB-PriA inh | PrPC surface inh | PfHsp40 yeast | MazEF act | PrP 5UTR inh | PrP 5UTR single
CC(C)(C)n1ncc2c(=O)n(CC(=O)OCc3ccccc3)cnc21 | -4.0 | 1.4 | -1.6 | 3.9 | 59.9* | 30.0
C[C@H]1CCC/C=C/C2C[C@H](O)CC2[C@H](O)/C=C/C(=O)O1 (some centres undefined) | · | · | -0.5 | 9.0 | 80.9* | 89.6*
O=C(CN1C2=NCCN2c2ccccc21)C12CC3CC(CC(C3)C1)C2 | -7.3 | -1.6 | -0.9 | 11.2 | 13.1 | ·
CC1CCc2nc(NC(=O)c3ccco3)sc2C1 (centres undefined) | 14.4 | 1.1 | -0.4 | -7.1 | 57.5* | 53.6*
CCc1ccc(OCCOC(=O)Nc2ccccc2)cc1 | -17.9 | -3.2 | -0.2 | -33.7 | -14.7 | ·
O=c1oc2ccccc2c2c1cnc1ccccc12 | 6.1 | 9.2 | 15.0 | 8.6 | 64.2* | -10.6
O=C(Nc1nc2cc3c(cc2s1)OCO3)C1=COCCO1 | -1.5 | -3.6 | -0.1 | 9.5 | 69.8* | 64.1*
CCCCCCSc1nnc2[nH]c(=O)cc(N)n12 | -13.9 | 3.1 | -0.9 | -15.3 | -24.8 | ·
N=c1c2c(n(Cc3ccc([N+](=O)[O-])cc3)c3c1CCC3)CCCC2 | -0.8 | -7.0 | 0.5 | 5.1 | 80.0* | -2.4
CCCc1ccc(-c2ccc(F)c(N)c2)nc1 | -14.2 | -2.9 | 0.8 | 2.1 | 59.1* | ?
O=C(C1=COCCO1)N(CCn1cccn1)c1nc2c(F)cccc2s1 | -17.0 | · | · | · | · | ·
NC(=O)c1cc2c3ccccc3ccn2c1-c1ccccc1 | -4.8 | -4.7 | 0.3 | 51.0* | 71.5* | 90.3*
Cc1ccc(-c2cc(C(=O)N/N=C/c3c(C)nn(-c4ccccc4)c3C)[nH]n2)cc1 | · | 21.9 | 1.0 | · | 70.2* | 88.4*
O=C(COc1ccc(Cl)cc1Cl)NCCn1ccc(-c2cccs2)n1 | -5.0 | · | · | · | · | ·
O=C(Cc1cccs1)NCC#CCOc1cccc(C(F)(F)F)c1 | -24.0 | · | · | · | · | ·
O=C(Nc1ccc(N2CCOCC2)cc1)c1cnsn1 | -12.5 | 0.7 | -0.5 | 11.2 | 67.6* | 76.8*
Oc1ccc(CN2CCN(c3ccccc3)CC2)c2cccnc12 | 9.0 | · | 1.9 | 2.3 | -9.5 | ·
CCn1c(SCC(=O)Nc2ccc(N(C)C)cc2)nnc1-c1cccc(C)c1 | 9.8 | 1.4 | -0.3 | 3.7 | 63.9* | -6.2
CCCNC(=O)C(Cc1ccc(OC)cc1)NC(=O)c1ccc(Cl)cc1 (centres undefined) | -10.3 | 3.6 | 0.2 | 3.5 | -13.7 | ·
CC1CCN(C(=O)/C(=C\c2ccco2)NC(=O)c2ccccc2)CC1 | 4.2 | -9.7 | -0.5 | -1.4 | -8.5 | ·
CCCCCCN1C=CC(=C2C(=O)c3ccccc3C2=O)C=C1 | -21.4 | -1.6 | 0.6 | 20.2 | 72.0* | 71.6*
Oc1ccccc1-c1n[nH]c(-c2ccccc2O)n1 | -8.9 | -4.5 | -0.9 | 9.7 | 68.6* | -39.9
CSc1nsc(SC)c1C(N)=O | -0.8 | 1.9 | -1.0 | -5.0 | -19.1 | ·
CCCCOc1ccc(CC(=O)NO)cc1 | -1.1 | 2.0 | 0.9 | 9.1 | -12.2 | ·
O=C(Nc1ccccc1Cl)c1ccc(C(=O)Nc2ccccc2Cl)cc1 | -8.4 | -4.2 | -0.7 | -8.7 | 75.6* | 1.1
SMILES | SSB-PriA inh | PrPC surface inh | PfHsp40 yeast | MazEF act | PrP 5UTR inh | PrP 5UTR single
Cc1cc(C2=NNC(=NC3CC3)SC2)c(C)n1-c1ccccc1F | 18.6 | 6.7 | -1.8 | 0.6 | 94.3* | 96.2*
COc1ccc(Oc2nccc(-c3ccc(F)cc3)c2C#N)cc1 | -9.4 | 2.6 | 0.6 | 0.7 | 76.4* | -47.2
CNc1nc2c(C)cccn2c(=O)c1C=NCc1ccccc1 | -12.6 | -1.7 | -1.1 | 11.8 | 78.4* | 3.6
O=C(O)c1cc(S(=O)(=O)N2CCOCC2)c(Sc2ccccn2)cc1Sc1ccccn1 | 21.3 | -3.0 | 0.4 | -0.3 | 68.8* | 16.2
COC(=O)C1=C(C)NC(=O)NC1c1ccccc1Cl (centres undefined) | 0.8 | 7.6 | -0.8 | -5.7 | -7.7 | ·
CCCCNC(=S)Nc1ccc([N+](=O)[O-])cc1 | 5.2 | 4.0 | -2.0 | 6.1 | -9.6 | ·
O=C(CSCc1nc2ccccc2[nH]1)Nc1ccccc1 | -3.2 | -1.6 | 0.0 | 7.0 | 78.3* | -4.6
Cc1nn(CCc2nn[nH]n2)c2nc(-c3ccc(C4CCCCC4)cc3)cc(C(F)(F)F)c12 | -9.2 | -0.6 | -1.0 | -34.0 | 63.2* | -34.7
CC(NC(=O)CNC(=O)c1ccco1)c1ccc(S(N)(=O)=O)cc1 (centres undefined) | -13.2 | 3.0 | -1.0 | -27.3 | 0.1 | ·
CC(=O)c1c(C)[nH]c(C(=O)NNC(=O)COc2cc(C)ccc2C(C)C)c1C | -0.2 | -7.1 | 0.8 | 9.0 | -17.2 | ·
Cc1ccccc1C(=O)Nc1ccc2oc(-c3ccccc3F)cc(=O)c2c1 | 9.0 | · | · | · | · | ·
CCCNC(=O)c1ccc2c(=O)c(O)c(-c3ccc(C)cc3)[nH]c2c1 | -2.8 | -4.5 | -1.2 | 1.0 | 29.6 | ·
Cn1cnc2nc[nH]c2c1=O | -14.6 | 5.5 | -1.3 | -17.3 | 54.7* | -7.3
Cc1ccc(-c2[nH]c3cc(C(=O)NCCCn4ccnc4)ccc3c(=O)c2O)cc1 | 12.9 | -13.3 | ? | 5.3 | -8.2 | ·
O=C(NN=C1CCCc2ccccc21)c1ccccc1Cl | 0.5 | · | · | · | · | ·
Cc1nc(-c2ccc(NC(=O)c3ccco3)cc2)cs1 | -3.2 | 1.9 | -2.6 | -1.2 | 78.5* | 77.1*
N/C(=N\OCc1ccc([N+](=O)[O-])cc1)c1ccccn1 | · | · | -2.1 | 6.8 | 85.2* | 79.9*
CC(C)CC(NC(=O)/C(=C/c1ccco1)NC(=O)c1ccc(Br)o1)C(=O)O (centres undefined) | -11.0 | 1.7 | · | -15.6 | -15.6 | ·
c1ccc(-c2nc3ccccc3[nH]2)nc1 | -3.5 | -2.7 | 2.0 | -2.6 | -49.2 | ·
S=C(Nc1ccccc1)Nc1ccc(OCc2ccc(Cl)cc2Cl)cc1 | 1.3 | 5.6 | 0.0 | -4.6 | 89.0* | 87.2*
CO/N=C/c1ccc(Sc2ccccc2N)c([N+](=O)[O-])c1 | · | -13.6 | 0.5 | 3.2 | -10.6 | ·
Cc1cc(C)nc(NC2=NCC(=O)N2c2ccccc2Br)n1 | -13.0 | 2.9 | 0.6 | 7.4 | -14.2 | ·
Cc1ccc(N=c2scc(-c3ccc(Cl)cc3)n2CCN2CCOCC2)c(C)c1 | 7.0 | · | · | · | · | ·
CN(C)CCNc1ccc2ncn3c4ccc(O)cc4c(=O)c1c23 | 21.8 | -17.8 | -0.1 | -381.0 | 93.1* | 59.7*
COc1ccc(/C=N/NC(=O)c2cc3c(OC)ccc(OC)c3[nH]2)cc1O | · | -6.0 | 0.8 | 23.3 | 60.0* | 78.2*

Assay outcomes from PubChem BioAssay.
